Calls of active or inactive are those of the source. The calls were made as follows: active = hit-call score of the fitted dose curve at least 0.9, where 1 is the maximum; inactive = score below 0.9.

Sequence of Cellular tumor antigen p53 (Homo sapiens) (P04637 whole entry, looked up, the tested form may be a part): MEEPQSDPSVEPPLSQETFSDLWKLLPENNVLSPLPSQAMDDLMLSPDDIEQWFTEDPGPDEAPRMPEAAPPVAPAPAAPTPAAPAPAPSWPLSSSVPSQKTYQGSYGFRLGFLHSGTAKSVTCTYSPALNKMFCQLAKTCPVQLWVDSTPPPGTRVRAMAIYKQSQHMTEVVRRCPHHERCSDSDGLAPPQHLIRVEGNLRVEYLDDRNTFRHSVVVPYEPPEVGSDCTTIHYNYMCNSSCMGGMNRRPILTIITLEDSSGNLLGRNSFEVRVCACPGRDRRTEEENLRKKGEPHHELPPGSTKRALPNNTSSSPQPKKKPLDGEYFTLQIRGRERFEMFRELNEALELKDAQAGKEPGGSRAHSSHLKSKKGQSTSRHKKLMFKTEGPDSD

The assay has as its target Cellular tumor antigen p53 (Homo sapiens) (UniProt P04637). Kind of assay: ATG_p53_CIS: Attagene CIS-FACTORIAL HepG2 Assay for human p53 Transcription Factor (AID 2282994). The conditions noted are these: HepG2 p53 cis-element reporter, Attagene mRNA; actives raise or lower the signal. In outline:
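Steps: transfect HepG2 with multiplexed cis reporter constructs; dose chemicals 24 h; extract RNA, reverse-transcribe, PCR-amplify reporter sequences; FAM-label, HpaI-digest, resolve fragments by CE. Activity fitted both directions relative to DMSO.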
As to `CC(=O)OCc1ccc2c(c1)OCO2`, the call was inactive.

On to `CCCCC(CC)COC(=O)/C=C\C(=O)OCC(CC)CCCC` (stereo not drawn), for which the result was inactive.

In the case of `O=c1[nH]nnc2ccccc12`, the outcome was inactive.

As for `CC(C)=CCO`, the compound was called inactive.

Take `CC1(C)[C@H]2CC[C@]1(C)[C@H](O)C2`: the compound was called inactive.

Consider `CCCc1c(OCCCOc2ccc(OCC(=O)O)cc2)ccc(C(C)=O)c1O`, for which the call was inactive.

On to `OCCN1CCNCC1`, for which the result was inactive.

Turning to `CCCCNC(=O)NS(=O)(=O)c1ccc(C)cc1`, the compound was classed as inactive.

As for `CC(=O)C(=O)O`, the compound was called inactive.

`COC(=O)Cc1cccc2ccccc12`: the compound was called inactive.

`Nc1cccc(S(=O)(=O)c2cccc(N)c2)c1`: the outcome was inactive.

In the case of `O=Cc1ccc(F)cc1`, the result was inactive.

As for `COCCOCCOCCOCCOCCO`, the call was inactive.

Values taken from PubChem BioAssay (EPA / NIEHS).
